Data as given in PubChem BioAssay AID504447 (The Scripps Research Institute Molecular Screening Center, 2011).
Potency and affinity values are given separately. The source made the active and inactive calls. How the calls were made is not given here.

These compounds were tested against Peroxisome proliferator-activated receptor gamma (Homo sapiens) (UniProt P37231) (assay: PPARg partial agonists, dose response, cell-based, luminescence, assay provider (AID 504447)). Settings: cell-based PPARg reporter, luciferase luminescence, partial agonism; series mostly up to 5 µM.
Peroxisome proliferator-activated receptor gamma (Homo sapiens), sequence (P37231 whole entry, looked up): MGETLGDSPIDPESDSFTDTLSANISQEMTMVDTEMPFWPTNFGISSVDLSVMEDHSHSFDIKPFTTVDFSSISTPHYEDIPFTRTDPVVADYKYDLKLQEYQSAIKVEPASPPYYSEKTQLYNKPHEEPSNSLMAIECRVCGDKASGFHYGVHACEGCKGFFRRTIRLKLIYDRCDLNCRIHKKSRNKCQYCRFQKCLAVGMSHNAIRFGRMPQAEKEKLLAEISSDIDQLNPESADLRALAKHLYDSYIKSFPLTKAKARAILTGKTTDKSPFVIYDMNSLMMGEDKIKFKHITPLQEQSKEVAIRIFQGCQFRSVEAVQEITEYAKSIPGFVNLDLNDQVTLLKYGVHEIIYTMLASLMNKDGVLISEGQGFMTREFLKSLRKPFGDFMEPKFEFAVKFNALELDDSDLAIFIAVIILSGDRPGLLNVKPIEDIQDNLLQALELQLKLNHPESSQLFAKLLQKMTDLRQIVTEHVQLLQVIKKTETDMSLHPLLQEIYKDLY

outcome, inactive:
Cc1ccc(-c2nnc(Nc3ccc(O)cc3)c3ccccc23)cc1S(=O)(=O)NCCO, O=C(Nc1c(C(=O)Nc2ccc3c(c2)OCCO3)cnn1-c1ccccc1Cl)c1ccco1, O=C(O)CCN1C(=O)/C(=C/c2ccccc2Cl)SC1=S, Cc1ccc2nc(N3C(=O)C(O)=C(C(=O)c4ccco4)C3c3ccc(O)cc3)sc2c1 (stereo not drawn), COc1ccc(S(=O)(=O)N2CCCCC2)cc1NC(=O)C1CSC2(C)CCC(=O)N12 (stereo not drawn), O=c1c2cn(Cc3ccc(F)cc3)c3ccc(F)cc3c-2nn1Cc1ccc(F)cc1, Cc1ccc2[nH]c(=O)c(CN(Cc3cccs3)Cc3nnnn3CC3CCCO3)cc2c1 (stereo not drawn), COc1ccc(CNC(=O)Cn2c(=O)n(CCC(=O)N3CCCCC3)c(=O)c3sccc32)cc1
